Experimental data published in PubChem BioAssay.
Values without a mark were called inactive. Activity calls are given as the source filed them.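 The calls were made as follows: active = mean inhibition over 43.08%, the solvent-only control mean plus 3 SD; inactive = the rest.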

Target: Nuclear receptor coactivator 3 (Homo sapiens) (UniProt Q9Y6Q9)
Experiment: NCOA3 GAL4-fusion reporter inhibition – cell-based, luminescence, quadruplicate, confirmation (AID 588792);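 also: 0% = DMSO treated cells and 100% = gossypol at 36 µM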
Conditions: HEK293 GAL4-SRC3 luciferase reporter, at 3.6 µM, hits give high values

Sequence of Nuclear receptor coactivator 3 (Homo sapiens) (Q9Y6Q9 whole entry, looked up, the tested form may be a part): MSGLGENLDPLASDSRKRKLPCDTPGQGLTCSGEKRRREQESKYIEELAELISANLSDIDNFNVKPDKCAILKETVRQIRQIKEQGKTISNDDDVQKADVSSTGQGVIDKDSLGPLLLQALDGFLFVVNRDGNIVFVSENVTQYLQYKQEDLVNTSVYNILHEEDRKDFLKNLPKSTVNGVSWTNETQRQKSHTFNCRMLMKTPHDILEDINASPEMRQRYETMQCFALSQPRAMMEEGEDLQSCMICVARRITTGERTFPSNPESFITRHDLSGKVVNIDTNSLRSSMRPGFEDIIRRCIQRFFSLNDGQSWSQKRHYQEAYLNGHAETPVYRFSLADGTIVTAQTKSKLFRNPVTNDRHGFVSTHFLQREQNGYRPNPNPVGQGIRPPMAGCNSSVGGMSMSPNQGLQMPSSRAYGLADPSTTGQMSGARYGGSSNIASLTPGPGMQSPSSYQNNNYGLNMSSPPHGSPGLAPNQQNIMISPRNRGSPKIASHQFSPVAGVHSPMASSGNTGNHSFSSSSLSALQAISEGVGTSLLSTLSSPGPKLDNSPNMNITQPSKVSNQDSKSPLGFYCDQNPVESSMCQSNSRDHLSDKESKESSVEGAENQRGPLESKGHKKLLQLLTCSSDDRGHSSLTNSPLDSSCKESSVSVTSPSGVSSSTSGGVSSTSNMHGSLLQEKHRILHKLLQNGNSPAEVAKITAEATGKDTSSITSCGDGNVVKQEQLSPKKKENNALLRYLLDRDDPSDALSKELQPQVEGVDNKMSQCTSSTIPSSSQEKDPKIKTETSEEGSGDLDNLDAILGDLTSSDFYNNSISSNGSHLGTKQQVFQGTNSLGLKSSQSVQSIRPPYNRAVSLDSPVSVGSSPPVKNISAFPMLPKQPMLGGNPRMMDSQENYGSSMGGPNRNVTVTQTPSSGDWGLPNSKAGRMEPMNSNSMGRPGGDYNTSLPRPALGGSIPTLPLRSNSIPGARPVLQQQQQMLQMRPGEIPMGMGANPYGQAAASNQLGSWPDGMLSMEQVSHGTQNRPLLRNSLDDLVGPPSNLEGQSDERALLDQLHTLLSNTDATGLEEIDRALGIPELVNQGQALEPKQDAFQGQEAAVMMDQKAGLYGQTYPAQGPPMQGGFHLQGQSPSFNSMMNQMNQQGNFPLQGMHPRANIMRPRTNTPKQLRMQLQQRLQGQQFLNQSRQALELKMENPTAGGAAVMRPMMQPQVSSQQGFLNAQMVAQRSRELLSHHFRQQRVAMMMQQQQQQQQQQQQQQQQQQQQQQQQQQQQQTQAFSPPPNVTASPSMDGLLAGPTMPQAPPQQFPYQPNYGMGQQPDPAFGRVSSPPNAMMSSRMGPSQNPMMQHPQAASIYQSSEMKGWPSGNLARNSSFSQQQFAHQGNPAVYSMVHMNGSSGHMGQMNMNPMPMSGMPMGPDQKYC

SMILES | inhibition
Cc1ccc(CNc2ncnc3ccc(-c4ccoc4C)cc23)o1 | 58.8% (active)
O=C(Nc1c2ccccc2nc2ccccc12)C(Cl)(Cl)Cl | -27%
O=[N+]([O-])c1ccc(O)c(/C=N/Nc2ccccn2)c1 | 56.8% (active)
COc1ccc(-c2csc(NC(=O)C3CCN(c4ncnc5sc(C)c(C)c45)CC3)n2)cc1OC | 24.1%
CN(C)CCCN1C(=O)c2cccc3c([N+](=O)[O-])ccc(c23)C1=O | 17.8%
Cc1cc(C(=O)COC(=O)c2cccc(NS(C)(=O)=O)c2)c(C)n1CC1CCCO1 (stereo unspecified) | 19.3%
O=C(NN=C(c1ccccc1)c1ccccn1)c1ccccc1 | 44.2% (active)
Cc1ccc(NC(=O)c2cc3ccccc3oc2=O)cc1S(=O)(=O)N(C)C | 82.9% (active)
O=c1[nH]c(=S)ccn1C1OC(CO)C(O)C1O (stereo unspecified) | 3.59%
Cc1nn(Cc2ccc(Cl)cc2)c(C)c1NC(=O)c1cc(-c2ccc3c(c2)OCO3)on1 | 15.2%
Cc1cccc(CNc2ncnc3ccc(-c4ccoc4)cc23)c1 | 47% (active)
CC(=O)NS(=O)(=O)c1ccc(NC(=O)/C=C/c2cn(-c3ccccc3)nc2-c2ccccc2)cc1 | -12.7%
CCSCCc1nnc(NC(=O)Nc2cccc(C(F)(F)F)c2)s1 | 47.7% (active)
CCN(CC)CCNC(=O)c1ccc2c(c1NCCO)C(=O)c1ccccc1C2=O | -15.3%
COc1ccc(-c2c[n+]3c(n2-c2ccccc2)CCCCC3)cc1 | 43.4% (active)
O=S(=O)(/C(=C\c1ccc(C(F)(F)F)cc1)c1nc2ccccc2[nH]1)c1ccccc1 | 69.8% (active)
